# In all, about 5,500 compounds went through this assay and about 2,000 (36%) were called active. Roughly 18% stayed inconclusive and do not appear here. This is one part of the list. Unmarked numbers belong to inactive results. Cut-off read from the data, not from the text of the source: active = normalized growth mostly below about 0.91 (no sharp cut-off); inconclusive = no clear call, values can overlap the other calls; inactive = mostly above about 0.92.
# Experiment: chemical genetic growth profiling, strain panel (AID 1159580);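 note: tested at 20 µM; growth read once vehicle control cultures reached saturation at 30 °C; 1 = growth at the plate median or of vehicle wells; lower values mean less growth of the strain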
# Conditions: S. cerevisiae deletion strains, growth OD
# [1] = locus YDL101C, strain DUN1, stronger effect = lower value
# [2] = locus YHR030C, strain SLT2, stronger effect = lower value
# [3] = locus YAL013W, strain DEP1, stronger effect = lower value
# [4] = locus YGR078C, strain PAC10, stronger effect = lower value
# [5] = locus YJR075W, strain HOC1, stronger effect = lower value
# [6] = locus YMR307W, strain GAS1, stronger effect = lower value
# [7] = locus YNL153C, strain GIM3, stronger effect = lower value
smiles,measurement,setting,value
Cc1nc(C(F)(F)F)ccc1-c1nnc(SC(=O)c2ccc(Cl)cc2)o1,normalized growth,"locus YAR019C, strain CDC15, stronger effect = lower value",0.875 (active)
same,normalized growth,"locus YBL105C, strain PKC1, stronger effect = lower value",0.883 (active)
same,normalized growth,"locus YBR135W, strain CKS1, stronger effect = lower value",0.884 (active)
same,normalized growth,"locus YBR136W, strain MEC1, stronger effect = lower value",0.888 (active)
same,normalized growth,"locus YBR160W, strain CDC28, stronger effect = lower value",0.878 (active)
same,normalized growth,"locus YDL017W, strain CDC7, stronger effect = lower value",0.882 (active)
same,normalized growth,"locus YDL028C, strain MPS1, stronger effect = lower value",0.884 (active)
same,normalized growth,[1],0.866 (active)
same,normalized growth,"locus YDL108W, strain KIN28, stronger effect = lower value",0.882 (active)
same,normalized growth,"locus YDL132W, strain cdc53, stronger effect = lower value",0.877 (active)
same,normalized growth,"locus YDL214C, strain PRR2, stronger effect = lower value",0.648 (active)
same,normalized growth,"locus YDR052C, strain DBF4, stronger effect = lower value",0.886 (active)
same,normalized growth,"locus YDR054C, strain cdc34, stronger effect = lower value",0.857 (active)
same,normalized growth,"locus YDR226W, strain ADK1, stronger effect = lower value",0.867 (active)
same,normalized growth,"locus YDR477W, strain SNF1, stronger effect = lower value",0.82
same,normalized growth,"locus YER123W, strain YCK3, stronger effect = lower value",0.49 (active)
same,normalized growth,"locus YER133W, strain GLC7, stronger effect = lower value",0.792
same,normalized growth,"locus YFL009W, strain cdc4, stronger effect = lower value",0.868 (active)
same,normalized growth,"locus YFL029C, strain CAK1, stronger effect = lower value",0.872 (active)
same,normalized growth,"locus YFR003C, strain YPI1, stronger effect = lower value",0.879 (active)
same,normalized growth,"locus YFR019W, strain FAB1, stronger effect = lower value",0.81
same,normalized growth,"locus YFR028C, strain CDC14, stronger effect = lower value",0.881 (active)
same,normalized growth,"locus YGR040W, strain KSS1, stronger effect = lower value",0.831
same,normalized growth,"locus YGR052W, strain FMP48, stronger effect = lower value",0.638
same,normalized growth,"locus YGR092W, strain DBF2, stronger effect = lower value",0.568
same,normalized growth,[2],0.358 (active)
same,normalized growth,"locus YHR079C, strain IRE1, stronger effect = lower value",0.442 (active)
same,normalized growth,"locus YHR082C, strain KSP1, stronger effect = lower value",0.617 (active)
same,normalized growth,"locus YHR205W, strain SCH9, stronger effect = lower value",0.348 (active)
same,normalized growth,"locus YIL147C, strain SLN1, stronger effect = lower value",0.885 (active)
same,normalized growth,"locus YJL095W, strain BCK1, stronger effect = lower value",0.532
same,normalized growth,"locus YJL128C, strain PBS2, stronger effect = lower value",0.747 (active)
same,normalized growth,"locus YJL157C, strain FAR1, stronger effect = lower value",0.764
same,normalized growth,"locus YJR016C, strain ILV3, stronger effect = lower value",0.87 (active)
same,normalized growth,"locus YJR066W, strain TOR1 (second series), stronger effect = lower value",0.393 (active)
same,normalized growth,"locus YJR066W, strain TOR1, stronger effect = lower value",0.631
same,normalized growth,"locus YKL048C, strain ELM1, stronger effect = lower value",0.785 (active)
same,normalized growth,"locus YKL067W, strain YNK1, stronger effect = lower value",0.641 (active)
same,normalized growth,"locus YKL101W, strain HSL1, stronger effect = lower value",0.639 (active)
same,normalized growth,"locus YKL193C, strain SDS22, stronger effect = lower value",0.874 (active)
same,normalized growth,"locus YKL203C, strain TOR2, stronger effect = lower value",0.862
same,normalized growth,"locus YLR113W, strain HOG1, stronger effect = lower value",0.229 (active)
same,normalized growth,"locus YLR133W, strain CKI1, stronger effect = lower value",0.684 (active)
same,normalized growth,"locus YLR403W, strain SFP1, stronger effect = lower value",0.818
same,normalized growth,"locus YML070W, strain DAK1, stronger effect = lower value",0.604 (active)
same,normalized growth,"locus YMR001C, strain CDC5, stronger effect = lower value",0.875 (active)
same,normalized growth,"locus YMR205C, strain PFK2 (second series), stronger effect = lower value",0.682 (active)
same,normalized growth,"locus YMR277W, strain FCP1, stronger effect = lower value",0.876 (active)
same,normalized growth,"locus YNL006W, strain LST8, stronger effect = lower value",0.888 (active)
same,normalized growth,"locus YNL020C, strain ARK1, stronger effect = lower value",0.655 (active)
same,normalized growth,"locus YNL161W, strain CBK1, stronger effect = lower value",0.865 (active)
same,normalized growth,"locus YNL183C, strain NPR1, stronger effect = lower value",0.566 (active)
same,normalized growth,"locus YNL207W, strain RIO2, stronger effect = lower value",0.874 (active)
same,normalized growth,"locus YNL222W, strain SSU72, stronger effect = lower value",0.877 (active)
same,normalized growth,"locus YNL307C, strain MCK1 (second series), stronger effect = lower value",0.589 (active)
same,normalized growth,"locus YOL078W, strain AVO1, stronger effect = lower value",0.874 (active)
same,normalized growth,"locus YOL136C, strain PFK27, stronger effect = lower value",0.604 (active)
same,normalized growth,"locus YOR061W, strain CKA2, stronger effect = lower value",0.644 (active)
same,normalized growth,"locus YOR119C, strain RIO1, stronger effect = lower value",0.909
same,normalized growth,"locus YOR231W, strain MKK1, stronger effect = lower value",0.454 (active)
same,normalized growth,"locus YOR329C, strain SCD5, stronger effect = lower value",0.877 (active)
same,normalized growth,"locus YPL031C, strain PHO85, stronger effect = lower value",0.81
same,normalized growth,"locus YPL153C, strain RAD53, stronger effect = lower value",0.837
same,normalized growth,"locus YPL204W, strain HRR25, stronger effect = lower value",0.782
same,normalized growth,"locus YPL209C, strain IPL1, stronger effect = lower value",0.877 (active)
same,normalized growth,"locus YPL256C, strain CLN2, stronger effect = lower value",0.334 (active)
same,normalized growth,"locus YPR025C, strain CCL1, stronger effect = lower value",0.877 (active)
same,normalized growth,"locus YPR106W, strain ISR1, stronger effect = lower value",0.833 (active)
same,normalized growth,"locus YPR111W, strain DBF20, stronger effect = lower value",0.803 (active)
same,normalized growth,"strain NNK1, stronger effect = lower value",0.786 (active)
same,normalized growth,"strain TSCII, stronger effect = lower value",0.865 (active)
CCOC(=O)CC1=Nn2c(nnc2-c2cc(Cl)cc(Cl)c2)SC1,normalized growth,[3],0.97
same,normalized growth,"locus YBR229C, strain ROT2, stronger effect = lower value",0.905 (active)
same,normalized growth,[1],0.914
same,normalized growth,"locus YDL134C, strain PPH21, stronger effect = lower value",0.996
same,normalized growth,"locus YDR150W, strain NUM1, stronger effect = lower value",0.857
same,normalized growth,"locus YEL061C, strain CIN8, stronger effect = lower value",0.934
same,normalized growth,[4],0.97
same,normalized growth,"locus YGR229C, strain SMI1, stronger effect = lower value",0.979
same,normalized growth,[2],0.538 (active)
same,normalized growth,"locus YHR087W, strain rtc3, stronger effect = lower value",0.927
same,normalized growth,"locus YJL187C, strain SWE1, stronger effect = lower value",0.913 (active)
same,normalized growth,"locus YJR043C, strain POL32, stronger effect = lower value",0.989
same,normalized growth,[5],0.811 (active)
same,normalized growth,"locus YLR039C, strain RIC1, stronger effect = lower value",0.91
same,normalized growth,"locus YLR058C, strain SHM2 (second series), stronger effect = lower value",0.971
same,normalized growth,"locus YLR085C, strain ARP6, stronger effect = lower value",0.808
same,normalized growth,"locus YLR262C, strain YPT6, stronger effect = lower value",0.982
same,normalized growth,"locus YML094W, strain GIM5, stronger effect = lower value",0.823 (active)
same,normalized growth,"locus YMR219W, strain ESC1, stronger effect = lower value",0.955
same,normalized growth,"locus YMR263W, strain SAP30, stronger effect = lower value",0.965
same,normalized growth,[6],0.806
same,normalized growth,[7],0.95
same,normalized growth,"locus YNL298W, strain CLA4 (second series), stronger effect = lower value",0.823 (active)
same,normalized growth,"locus YNL322C, strain KRE1, stronger effect = lower value",0.977
same,normalized growth,"locus YNR030W, strain Alg12, stronger effect = lower value",0.914
same,normalized growth,"locus YPL055C, strain LGE1, stronger effect = lower value",0.864
same,normalized growth,"locus YPL241C, strain CIN2, stronger effect = lower value",1.01
same,normalized growth,"locus YPR135W, strain CTF4, stronger effect = lower value",0.714
C=CCN1CC[C@]23CCCCC2[C@H]1Cc1ccc(O)cc13 (some centres not stated),normalized growth,[3],1.02
same,normalized growth,"locus YAL040C, strain CLN3, stronger effect = lower value",1.01
same,normalized growth,"locus YCL061C, strain MRC1 (second series), stronger effect = lower value",1.01
same,normalized growth,"locus YDR363W, strain ESC2, stronger effect = lower value",1.02
same,normalized growth,"locus YER002W, strain NOP16, stronger effect = lower value",1
same,normalized growth,[4],0.995
same,normalized growth,[5],0.999
same,normalized growth,[6],1.01
same,normalized growth,[7],1.02
same,normalized growth,"locus YNL175C, strain NOP13, stronger effect = lower value",1.01
same,normalized growth,"locus YNL197C, strain WHI3, stronger effect = lower value",0.997
same,normalized growth,"locus YNL224C, strain SQS1, stronger effect = lower value",0.988
same,normalized growth,"locus YOR083W, strain WHI5 (second series), stronger effect = lower value",1.01

# From PubChem BioAssay AID1159580 (chemical genetic matrix, 2015)
